The sample as a whole holds a higher share of hits than the screen did.
Tg IFNy HTS: T. gondii growth inhibition with IFN-gamma, primary screen, cell-based; 69,000 tested, 3.8% active; Toxoplasma gondii growth in IFN-gamma-treated host cells; active compounds read low; AID 1259416, 2018; activity change, negative = inhibition, % (concentration not given with the values); in the data active = activity change below about -70%, passing the limit was not always enough;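 also: host cells are HeLa cells infected with Toxoplasma gondii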
Numbers without * were called inactive; i = inactive; ! = a repeat was not active.

SMILES	Tg IFNy HTS
Nc1nccc(/C=C/c2c(F)cccc2Cl)n1	-73.9*
Cc1nc(-c2ccccc2)sc1C(=O)Oc1ccccc1N1CCOCC1	-56.0
Fc1cnc(N2C[C@H](Oc3ccccn3)[C@@H]3OCCC[C@@H]32)nc1	1.0
Cc1cccc(NC(=O)N2CCC(c3nc(C(=O)N(C)C)c(C)o3)CC2)c1	51.9
CN1CCCn2c(nc(CNC(=O)c3cccn3C)cc2=O)C1	3.2
COc1nc2c(c(-c3ccco3)c1C#N)Cc1cc(NC(C)=O)ccc1-2	7.6
O=C(NCc1ccccc1)C(c1ccccc1)N(Cc1ccco1)C(=O)c1ccccn1 (centres undefined)	7.4
O=C(c1ccco1)N1CC[C@@H]2CN(C3CCOCC3)CCO[C@H]2C1	5.4
CCn1c(SCc2nc(-c3ccc(C)cc3)oc2C)nc2c(=O)[nH]cnc21	23.6
COc1ccc(C(=O)Nc2ccc(-c3nc(Cn4nc(C)cc4C)c(C)o3)cc2)cc1F	113.9
CCCC(=O)NCC1CCC(c2nc(C)ncc2-c2ccncc2)CC1 (centres undefined)	13.6
CCOC(=O)Cc1ccc(NC(=O)N2CCC3(CC2)c2cccn2-c2ccc(C)cc2N3CC)cc1	-35.1
O=C(Nc1ccc(Br)cc1)C1CC(c2c(F)cccc2Cl)=NO1 (centres undefined)	-0.3
COc1cccc(NC(=O)Nc2ccc3c(c2)C(=O)N(C)C[C@@H](OC)[C@@H](C)CN[C@H](C)CO3)c1	-26.4
Cc1cccc(OC(C)C(=O)N2CCC(C(N)=O)CC2)c1 (centres undefined)	10.9
COc1cccc2c1C(=O)c1c(O)c3c(c(O)c1C2=O)C[C@@](O)(C(=O)CO)C[C@@H]3O[C@H]1C[C@H](N)[C@H](O)[C@H](C)O1	-77.8*
CC(c1ccccc1)n1c(SCC(=O)O)nnc1-c1ccncc1 (centres undefined)	-2.9
CCC(c1ccncc1)n1ccnc1-c1ccc(C#CC(C)(C)O)cc1 (centres undefined)	1.8
Cc1noc(C)c1NC(=O)Nc1ccc2c(c1)C(=O)N([C@@H](C)CO)C[C@H](C)[C@H](CN(C)S(=O)(=O)c1cccs1)OCCCC[C@H](C)O2	311.8
COc1ccccc1NC(=O)COC(=O)c1cc(-c2ccccc2)nc2ccccc12	-31.7
COc1ccc(N2CCCC3(CN(Cc4cncn4C)CCO3)C2)cc1 (centres undefined)	-17.3
CO[C@@H]1CCN(CC2CCOCC2)[C@H]2CN(Cc3ccncc3)C[C@@H]12	9.1
CCc1nc2c(nnn2Cc2ccc(F)cc2)c2nnc(-c3ccc(OC)cc3)n12	-1.3
O=C(Cc1ccccc1)NO	-35.7
COC(=O)c1cc(OC)c(OC)cc1NC(=O)Nc1ccc(OC)cc1OC	8.5
SMILES	Tg IFNy HTS
COCCC(=O)N1CCN(CCN(C)C)c2ncccc2C1	-40.3
COC(=O)[C@@]12OC[C@]34[C@H]([C@@H](O)[C@@H]1O)[C@@]1(C)CC(=O)C(=O)C(C)[C@@H]1C[C@H]3OC(=O)[C@H](OC(=O)/C=C(\C)C(C)C)[C@@H]24 (some centres undefined)	-88.8*
Cc1cnn(Cc2nc(-c3ccc(NC(=O)c4ccc(Cl)s4)cc3)oc2C)c1	63.2
FC(F)(F)c1ccnc(NCc2ccc3c(c2)OCO3)n1	50.9
CN(C)c1ccc(C(=O)NCc2cccnc2)cc1	-4.1
CC(=O)Nc1ccc(C(=O)N2CCN(C(=O)c3ccco3)CC2)cc1	-51.9
O=S(=O)(Cc1ccccc1)N1CCC2(CCN(Cc3ccc(Cl)cc3)C2)C1 (centres undefined)	-4.9
COc1ccc(S(=O)(=O)Nc2ccc3c(c2)C(=O)N([C@H](C)CO)C[C@@H](C)[C@H](CN(C)Cc2ccc(C(F)(F)F)cc2)OCCCC[C@H](C)O3)cc1	-100.7*
S=C(NCCCn1ccnc1)Nc1cc(Cl)ccc1Cl	30.1
Oc1cccc(Nc2ncnc3ccccc23)c1	-10.4
Oc1c(I)cc(I)c2cccnc12	-76.1*!
Cc1csc(NC(=O)CN2C(=O)CCc3cc(S(=O)(=O)N4CCC(C)CC4)ccc32)n1	-93.1*
COC(=O)c1cccc(OCc2cc3c(cc2Br)OCO3)c1	-59.2
COc1ccc(Cl)cc1NC(=O)Cn1nc(C(F)(F)F)cc1C	-29.9
COC1CC2(CCN(Cc3cccn3C)CC2)C1	-50.2
COc1ccc2c(c1)CCC/C2=N\NC(N)=S	-99.1*
CCc1ccc(-c2nccn2CCn2ccnc2)o1	8.3
O=C(NCc1ccccn1)[C@@H]1C[C@H]2CCN(c3ncccn3)C[C@@H]2O1	-34.6
COc1ccc(NC(=O)c2nc(Nc3ccccc3)c3ccccc3n2)cc1	117.9
COc1ccc(CCN(C)CCc2ccc(OC)c(OC)c2)cc1OC	4.6
O=C(O)c1ccc(-c2ccc3cc(O)c(C45CC6CC(CC(C6)C4)C5)cc3c2)cc1	-43.4
Cn1c(C(=O)N2CCN(c3ccccn3)CC2)cc2cc(S(=O)(=O)N3CCCCC3)ccc21	-44.9
COCCN(Cc1nccs1)C(=O)CC1COCCN1 (centres undefined)	-2.2
Cc1cc2ccccc2n1CC(=O)N1CCCC(c2ccc(-c3cnc(N)nc3)cn2)C1 (centres undefined)	37.0
Cc1cc(C)cc(NS(=O)(=O)c2cc3c4c(c2)CCN4C(=O)CC3)c1	-79.4*
SMILES	Tg IFNy HTS
COc1ncccc1-c1ccc(NC(=O)c2cccnc2)c(C)c1	-84.9*
CN1CCN(c2ncnc3ccc(-c4cccc(-c5ccn[nH]5)c4)cc23)CC1	-79.2*
COc1ccc(-c2nc(C)c(CCNC(=O)C(=O)Nc3ccccc3)s2)cc1	0.6
CC(C)CNC(=O)C1Cn2ccnc2C2(CCN(C(=O)C3CCOCC3)CC2)O1 (centres undefined)	13.0
Cc1cc(CN2CCC3(CCCN(Cc4nccs4)C3)C2)oc1C (centres undefined)	6.7
COc1ncccc1-c1nn(C)c2ccc(C)cc12	7.3
Cc1nc(Nc2n[nH]c3c2CN(C(=O)N[C@H](CN(C)C)c2ccccc2)C3(C)C)c2sccc2n1	-74.9*
CC1CCN(S(=O)(=O)c2ccc3c(c2)CCC(=O)N3CC(=O)N(C)C2CCCCC2)CC1	-3.9
COc1cccc(CNC(=O)c2nc3c(o2)CN(C(=O)c2cccc(F)c2)C3)c1	56.6
CCOc1ccccc1C(=O)Nc1ccc(-c2nc(Cn3nc(C)cc3C)c(C)o2)cc1	44.2
O=C1CCC(c2cccs2)=C1CC(=O)N1CC[C@H](O)[C@@H](O)C1	-4.2
CCN1c2ccc(C)cc2C(=O)NC12CCN(C(=O)c1ccc(OC)cc1)CC2	7.4
Cc1nc(C)c(C(=O)N2C[C@@H](c3ccccc3)[C@H](c3cc(C(F)F)n[nH]3)C2)o1	-80.2*
Cc1cc2nc(CCNC(=O)c3cnc(-c4ccc(Cl)cc4)nc3)[nH]c2cc1C	-94.8*
COc1ccc(Oc2cccc(Oc3ccc(OC)cc3)c2C#N)cc1	-1.9
CCN(CC)c1ncnc2c1cnn2CC(=O)NCc1ccc(OC)cc1	-99.4*
Cc1ccc2c(c1)c(CNC(C)CCn1cccn1)nn2C (centres undefined)	-6.8
Cc1oc2c(O)c(O)ccc2c(=O)c1-c1ccccc1	43.3
CCCCOc1ccccc1-c1cc2c(=O)n(Cc3nc(-c4ccccc4)oc3C)ccn2n1	-32.0
Cc1ccc(C)n1-c1ccc(-c2csnn2)cc1	152.5
CCCN1C(=O)CCc2cc(NC(=O)c3cc(Cl)ccc3OC)ccc21	-92.5*

Assay outcomes (PubChem)
